Test results taken from PubChem BioAssay (NCI).
The panel holds about 79,000 compounds, 15% with a hit somewhere; the sample as a whole holds those more often. Activity calls are given as the source filed them. Rule as the data show it: active = growth inhibition above about 70%; inactive = the rest.

Assays:
[1] = NCI Yeast Anticancer Drug Screen. Data for the mlh1 strain (AID 171);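 also: 0% = growth of vehicle-treated control cultures of the same strain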; conditions: S. cerevisiae mlh1 strain growth inhibition, stronger effect = higher value
Procedure, shortened: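 Read-out: growth inhibition versus vehicle controls. Strain: engineered yeast with a defined DNA repair or cell cycle defect, compound-treated.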

[2] = NCI Yeast Anticancer Drug Screen. Data for the sgs1 strain (AID 173);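 also: 0% = growth of vehicle-only control cultures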; conditions: S. cerevisiae sgs1 mutant, stronger effect = higher value
Procedure, shortened: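 Read-out: yeast growth inhibition relative to vehicle controls, following compound exposure of a strain with a defined DNA repair/cell cycle alteration.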

[3] = NCI Yeast Anticancer Drug Screen. Data for the mlh1 rad18 strain (AID 175); conditions: S. cerevisiae mlh1 rad18 strain growth inhibition, stronger effect = higher value
Procedure, shortened: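 Yeast w/ defined DNA-repair lesions; compound exposure; growth vs vehicle controls → % inhibition.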

[4] = NCI Yeast Anticancer Drug Screen. Data for the rad18 strain (AID 177); conditions: S. cerevisiae rad18 mutant growth inhibition, stronger effect = higher value
Procedure, shortened: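 Readout: growth inhibition vs vehicle controls. Cells: genetically altered yeast strain, DNA repair defect.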

[5] = NCI Yeast Anticancer Drug Screen. Data for the wt1 strain (AID 149);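 also: 0% = growth of vehicle-treated wt1 cultures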; conditions: S. cerevisiae wt1 strain (SPY 50644) growth inhibition, stronger effect = higher value
Procedure, shortened: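 Yeast wt1 strain exposed to compounds; growth inhibition measured relative to vehicle-treated controls.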

[6] = NCI Yeast Anticancer Drug Screen. Data for the rad50EPP+ strain (AID 151);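 also: 0% = growth of vehicle-treated control cultures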; conditions: S. cerevisiae rad50 mutant strain, stronger effect = higher value
Procedure, shortened: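 Growth inhibition read against vehicle controls in rad50EPP+ yeast, a strain altered in DNA damage repair, after compound exposure.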

[7] = NCI Yeast Anticancer Drug Screen. Data for the mgt1 strain (AID 153); conditions: S. cerevisiae mgt1 mutant growth inhibition, stronger effect = higher value
Procedure, shortened: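 mgt1 yeast grown with test compound; read-out is growth inhibition versus vehicle-treated cultures.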

[8] = NCI Yeast Anticancer Drug Screen. Data for the rad50 strain (AID 155);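 also: 0% = growth of vehicle-only cultures of the same strain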; conditions: S. cerevisiae rad50 strain growth inhibition, stronger effect = higher value
Procedure, shortened: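 Yeast carrying a defined DNA repair defect were exposed to test compounds, and growth was compared with vehicle-treated controls to give percent inhibition.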

[9] = NCI Yeast Anticancer Drug Screen. Data for the mec2-1 strain (AID 157); conditions: S. cerevisiae mec2-1 strain, stronger effect = higher value
Procedure, shortened: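 Yeast mec2-1 mutant treated with compound. Readout: growth inhibition vs vehicle controls.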

[10] = NCI Yeast Anticancer Drug Screen. Data for the rad14 strain (AID 159);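 also: 0% = growth of vehicle-treated control cultures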; conditions: S. cerevisiae rad14 strain growth inhibition, stronger effect = higher value
Procedure, shortened: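 Yeast cells carrying a defined DNA-repair defect were exposed to compounds, and growth inhibition was calculated relative to vehicle-treated control cultures.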

[11] = NCI Yeast Anticancer Drug Screen. Data for the sgs1 mgt1 strain (AID 161);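 also: 0% = growth of cultures given vehicle only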; conditions: S. cerevisiae sgs1 mgt1 strain, stronger effect = higher value
Procedure, shortened: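 Read-out: growth inhibition vs vehicle controls. Cells: mutant yeast strain deficient in DNA damage repair.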

[12] = NCI Yeast Anticancer Drug Screen. Data for the CLN2oe strain (AID 163);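 also: 0% = growth of vehicle-only control cultures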; conditions: S. cerevisiae CLN2oe strain, stronger effect = higher value
Procedure, shortened: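 Read-out: yeast growth inhibition, expressed relative to vehicle-only controls. The strain bears an engineered cell-cycle alteration.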

[13] = NCI Yeast Anticancer Drug Screen. Data for the cln2 rad14 strain (AID 165);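 also: 0% = growth equal to vehicle treated cultures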; conditions: S. cerevisiae cln2 rad14 strain, stronger effect = higher value
Procedure, shortened: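 cln2 rad14 yeast strain; compound exposure; growth inhibition read vs vehicle controls.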

[14] = NCI Yeast Anticancer Drug Screen. Data for the bub3 strain (AID 167); conditions: S. cerevisiae bub3 mutant strain, stronger effect = higher value
Procedure, shortened: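 Compounds were applied to a genetically altered yeast strain carrying a cell-cycle control defect. Growth inhibition was scored against vehicle-treated controls.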

[15] = NCI Yeast Anticancer Drug Screen. Data for the wt2 strain (AID 169);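 also: 0% = growth of vehicle-treated yeast cultures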; conditions: S. cerevisiae wt2 strain growth inhibition, stronger effect = higher value
Procedure, shortened: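 Read-out: growth inhibition versus vehicle-treated control cultures after compound exposure of the yeast strain.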

[16] = at 5.0 µM (retest, dose inferred, filed as 0.5)
[17] = at 50.0 µM (retest, dose inferred, filed as 5.0)

Measured: growth inhibition

NC(=O)C(=O)NNc1ccccc1
active: [1]; at 33.0 µM 75% | [1]; at 100.0 µM 98% | [2]; at 33.0 µM 92% | [2]; at 100.0 µM 98% | [3]; [17] 89% | [3]; at 50.0 µM 82.7% | [4]; at 33.0 µM 92% | [4]; at 100.0 µM 97%
inactive: [1]; at 1.2 µM 3% | [1]; at 3.7 µM 5% | [1]; at 11.0 µM 31% | [2]; at 1.2 µM 3% | [2]; at 3.7 µM 14% | [2]; at 11.0 µM 59% | [3]; [16] 45% | [4]; at 1.2 µM 6% | [4]; at 3.7 µM 17% | [4]; at 11.0 µM 65%

CN(C)CCNc1ccc2ncnc3c2c1C(=O)c1ccccc1-3
active: [6]; at 1.2 µM 90% | [6]; at 3.7 µM 90% | [6]; at 11.0 µM 93% | [6]; at 33.0 µM 95% | [6]; at 100.0 µM 95% | [8]; at 1.2 µM 94% | [8]; at 3.7 µM 95% | [8]; [16] 84% | [8]; at 11.0 µM 96% | [8]; at 33.0 µM 96% | [8]; [17] 97% | [8]; at 50.0 µM 76% | [8]; at 100.0 µM 96% | [11]; at 50.0 µM 77.4% | [12]; at 100.0 µM 74% | [14]; at 50.0 µM 74.2% | [3]; [17] 81% | [4]; at 100.0 µM 75%
inactive: [5]; at 1.2 µM 7% | [5]; at 3.7 µM 8% | [5]; at 11.0 µM 15% | [5]; at 33.0 µM 28% | [5]; at 100.0 µM 34% | [7]; at 1.2 µM 2% | [7]; at 3.7 µM 6% | [7]; at 11.0 µM 22% | [7]; at 33.0 µM 25% | [7]; at 100.0 µM 38% | [9]; at 1.2 µM 22% | [9]; at 3.7 µM 21% | [9]; [16] 15% | [9]; at 11.0 µM 32% | [9]; at 33.0 µM 45% | [9]; [17] 48% | [9]; at 50.0 µM 68.6% | [9]; at 100.0 µM 53% | [10]; at 1.2 µM 16% | [10]; at 3.7 µM 15% | [10]; at 11.0 µM 20% | [10]; at 33.0 µM 37% | [10]; at 100.0 µM 44% | [11]; [16] -21% | [11]; [17] 56% | [12]; at 1.2 µM 5% | [12]; at 3.7 µM 8% | [12]; at 11.0 µM 26% | [12]; at 33.0 µM 59% | [13]; [16] 2% | [13]; [17] 51% | [13]; at 50.0 µM 66.9% | [14]; at 1.2 µM -8% | [14]; at 3.7 µM -2% | [14]; [16] 33% | [14]; at 11.0 µM 11% | [14]; at 33.0 µM 21% | [14]; [17] 31% | [14]; at 100.0 µM 36% | [15]; at 1.2 µM 8% | [15]; at 3.7 µM 10% | [15]; at 11.0 µM 20% | [15]; at 33.0 µM 49% | [15]; at 100.0 µM 56% | [1]; at 1.2 µM 10% | [1]; at 3.7 µM 14% | [1]; at 11.0 µM 28% | [1]; at 33.0 µM 41% | [1]; at 100.0 µM 46% | [2]; at 1.2 µM 9% | [2]; at 3.7 µM 8% | [2]; at 11.0 µM 24% | [2]; at 33.0 µM 54% | [2]; at 100.0 µM 61% | [3]; [16] -13% | [3]; at 50.0 µM 65.5% | [4]; at 1.2 µM 11% | [4]; at 3.7 µM 12% | [4]; at 11.0 µM 25% | [4]; at 33.0 µM 61%
